Peg3 prom inh: inhibitors of Peg3 promoter | HeLa PEG-Prom luciferase reporter, luminescence, overnight | inhibition, % at 20 µM | 360,000 tested, 1.7% active;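 active means inhibition of at least 50% at 20 µM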
HIF-2a inh: inhibitors of HIF-2a | 786-0 RCC cells HIF-2a reporter, luciferase luminescence, overnight | inhibition, % at 18.8 µM | 360,000 tested, 0.72% active;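 active means inhibition of the luminescence signal of 40% or more relative to plate controls, in a single-dose primary screen at 18.75 µM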
CF NFkB inh: blocks PAF-induced NF-kB reporter in cystic fibrosis cells; 360,000 tested, 0.86% active; inhibition, % at 5 µM; KKLEB NF-kB-GFP reporter, GFP fluorescence overnight;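 active means at least 50% inhibition at 5 µM, scaled per plate between neutral and stimulator controls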;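 further: PAF is a Pseudomonas aeruginosa culture filtrate used as stimulus; plate controls were PAF-stimulated DMSO wells for no effect and unstimulated DMSO wells for full effect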
TROY signal inh: TROY signaling inhibition. 360,000 tested, 0.98% active. Q293 LMP1-TROYcd NF-kB luciferase reporter, 4 h. AID 1347056. inhibition, % at 10 µM;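 active means compounds whose plate-normalised and pattern-corrected inhibition of the luciferase reporter signal at the single screening dose is 50% or more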
TWEAK-Fn14 inh: inhibitors of TWEAK-Fn14 interaction signaling; TWEAK-stimulated Fn14 reporter cells, luciferase luminescence, 8 h; 360,000 tested, 2% active; AID 1159606; inhibition, % at 10 µM; in the data active means inhibition above about 50%
KKLEB tox: reduces viability of KKLEB cystic fibrosis airway cells; KKLEB CF airway cells viability, ATPlite luminescence, overnight; active compounds read low; cells stimulated with P. aeruginosa culture filtrate; activity change (cytotoxicity), % at 5 µM; 360,000 tested, 0.36% active;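 active means corrected activity change at or below -50% at 5 µM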
* = called active by the depositor; x = not tested or not shown. Shown are actives, neighbours in structure and some others; about 4% of the full set was active somewhere.

SMILES	Peg3 prom inh	HIF-2a inh	CF NFkB inh	TROY signal inh	TWEAK-Fn14 inh	KKLEB tox
COc1ccc(CN2CCN(C(=O)c3cccc4ccccc34)CC2)cc1Br	18.3	9.1	17.6	22.4	-20.5	-11.5
COc1cc2ccccc2ccc1=NO	-29.9	5.0	78.6*	22.3	62.2*	-11.7
Cc1cc(C(=O)COc2ccc(C#N)cc2)c(C)n1C1CC1	-27.3	-49.6	2.4	4.8	-10.1	8.8
CC(=O)c1cccc(S(=O)(=O)N2CCC(C(=O)Nc3cccc(C(=O)NC4CC4)c3)CC2)c1	5.4	9.5	0.2	62.1*	-16.8	0.1
C/C(=N\NC(=O)COc1ccc(C(C)(C)C)cc1)c1cc2ccccc2o1	-191.1	-190.6	-3.1	-35.9	-0.2	-57.7*
COc1ccc(C(=O)/C=C/c2ccc(OC)c(Cn3nnc4ccccc43)c2)cc1	51.7*	35.7	17.7	7.2	36.1	-33.8
COc1ccc(/C=N/NC(=O)c2cc(C)n(-c3ccccc3)c2C)cc1OC	-65.1	-47.1	9.7	61.6*	14.1	0.7
CCC(=O)N1CCN(c2cc(C)ccc2C)CC1	1.5	5.9	15.9	-9.5	76.2*	-6.5
CSc1ncccc1C(=O)OCC(=O)c1cc(C)n(CC2CCCO2)c1C (stereo not given)	-100.7	-161.9	10.5	61.8*	75.6*	-3.6
O=C(CCc1ccccc1)OCCN1CCOCC1	-13.2	-1.0	-10.0	3.4	3.2	9.7
COc1ccccc1N1CCN(CCCN2C(=O)C3CCCN3C2=O)CC1 (stereo not given)	13.8	16.6	-19.5	6.1	-1.4	18.5
O=C(CSc1nc2ccccc2c(=O)n1NC(=O)Cc1ccccc1)NCc1ccccc1	9.8	3.2	-0.5	-9.4	1.1	0.2
CCCCc1cc(=O)oc2c(CN3CCCC3)c(O)ccc12	2.9	5.2	-12.3	-12.6	-1.5	4.6
O=C(N/N=C/c1cc([N+](=O)[O-])ccc1N1CCNCC1)c1ccc([N+](=O)[O-])cc1	102.5*	28.3	-5.3	3.4	-120.8	-6.8
COc1ccc(C(=O)NCC(=O)Nc2ccccc2)cc1OC	-0.4	-2.1	1.8	x	59.4*	1.0
COc1ccccc1N1CCN(C(=O)Cn2nc(C(F)(F)F)c3c2CCC3)CC1	17.1	18.0	-10.2	x	52.8*	21.6
Cc1cccc(NC(=O)c2cnc3ccccn3c2=O)c1	-10.2	-49.6	-38.8	-18.4	80.5*	-6.1
COc1ccc(C(=O)Nc2ccc(-c3ccc(C)o3)cc2)cc1S(=O)(=O)N1CCOCC1	4.7	-81.3	-30.8	51.4*	81.8*	7.8
Cc1ccc(NC(=O)CN(C(=O)N2CCN(C)CC2)S(=O)(=O)c2ccc(C)cc2)cc1	8.2	13.1	-1.2	55.2*	-5.5	17.4
CC(=O)c1ccc(NC(=S)Nc2cccc3cnccc23)cc1	-26.5	-20.5	18.1	33.7	59.5*	5.9
O=C1OC2(CCCCC2)OC(=O)C1=CNc1nccs1	-5.1	14.8	9.1	x	55.4*	3.6
O=C(Nc1ccc(Cl)c(Cl)c1)c1cccc(S(=O)(=O)NCc2cccnc2)c1	45.3	-19.1	10.8	63.6*	89.5*	4.4
O=C(N/N=C/c1ccc(C(F)(F)F)cc1)c1ccc(O)cc1	-132.5	-112.1	-7.0	-55.7	-22.1	1.3
COC(=O)Cc1c(OC)ccn(CCc2c[nH]c3ccccc23)c1=O	-225.5	-216.0	-2.7	-43.0	12.3	-8.9
O=C(Nc1ccc(NC(=O)c2ccco2)nc1)c1cccc(F)c1	-319.2	-212.7	6.9	-40.8	16.3	-1.1
SMILES	Peg3 prom inh	HIF-2a inh	CF NFkB inh	TROY signal inh	TWEAK-Fn14 inh	KKLEB tox
O=C(Cc1ccccc1)Nc1scc(-c2ccccc2)c1C(=O)N1CCOCC1	-7.3	-16.9	1.8	-13.2	-5.5	3.1
Cc1cccc(C)c1OCC(=O)NCC1COc2ccccc2O1 (stereo not given)	5.6	11.9	23.3	23.9	-9.3	2.8
CC(=O)Nc1ccc(C=NNc2nnc(NN=Cc3ccc(NC(C)=O)cc3)c3ccccc23)cc1	-76.9	-69.9	-12.7	38.1	56.4*	-27.7
CC(=O)Nc1ccc(NC(=O)CN2C(=O)COc3ccc(S(=O)(=O)N4CCOCC4)cc32)cc1	5.0	1.9	8.1	-1.6	5.6	4.5
O=C(Nc1cccc2c1CCCC2)c1ccc(Cl)c([N+](=O)[O-])c1	26.1	14.7	7.4	-21.8	13.0	3.5
CC(C)C(=O)Nc1ccc(C(=O)N/N=C/c2cc(Br)cc(Br)c2O)cc1	58.3*	12.9	12.6	2.0	-1.9	-4.3
CC(=O)OCC(=O)c1c[nH]c2ccccc12	-4.5	31.8	-8.7	-10.3	-7.8	-8.2
O=C(CCc1ccccc1)NC1(Cc2ccccc2)CCN(CCc2cccs2)C1=O (stereo not given)	11.4	5.8	-3.6	-16.5	20.3	4.8
C[C@@H]1CN([C@H](C)CO)C(=O)c2cc(Br)cnc2O[C@H]1CN(C)Cc1ccccc1	-5.2	-1.0	2.1	3.9	1.3	-6.8
CC(C)Oc1ccc(CSc2ncn[nH]2)cc1	-115.1	-127.2	17.9	-18.6	-15.8	14.2
Cc1csc(NC(=O)c2cc3c(s2)CCC3)n1	-119.1	-91.8	-13.1	-46.7	68.0*	-3.3
COc1cccc(/C=C2/SC(=S)N(CCCC(=O)Nc3ccc(O)cc3)C2=O)c1	99.4*	19.5	20.8	1.4	14.7	-15.8
CNc1nc(N)c([N+](=O)[O-])c(NC2CCCCC2)n1	27.9	12.7	49.9	7.8	18.3	-22.1
COCOc1cc(O)c(C(=O)/C=C/c2ccccc2)c(OCOC)c1	94.5*	37.1	40.0	21.1	70.5*	-3.4
O=C1N2c3ccccc3CCc3cccc(c32)C1(O)C(F)(F)F (stereo not given)	11.2	12.0	-11.8	-10.5	6.7	14.7
CCN(CC(=O)O)S(=O)(=O)c1cc(Cl)ccc1Cl	-4.7	11.5	-11.3	6.7	5.0	14.8
Cc1ccc(Cl)c(NC(=O)CCl)c1Cl	23.0	17.6	-1.4	1.7	20.1	-5.7
O=C(Nc1ccc2c(c1)OCCO2)c1ccccn1	42.0	-69.6	11.4	57.4*	78.8*	-11.5
CC(C)(CO)NCc1c(OCc2ccc(Cl)cc2)ccc2ccccc12	53.7*	-54.3	10.8	-16.0	-14.5	-1.3
CCn1c(SCC(=O)N/N=C/c2ccc(C)o2)nnc1-c1ccc(C)cc1	-5.6	9.0	10.0	-21.1	60.9*	-15.9
COCCCNC(=O)CCc1c(C)nc2c(c(C)nn2-c2ccccc2)c1C	8.1	20.2	4.9	5.8	16.8	-1.1
CC(Oc1ccc(Cl)cc1Cl)C(=O)N(Cc1ccco1)C1CCS(=O)(=O)C1 (stereo not given)	8.4	17.7	16.6	x	83.5*	-11.0
